Source: PubChem
Only some compounds are listed: those with a hit (about 27% of all), similar ones and a draw of the others.
CYP2C19 inh: blocks human cytochrome P450 2C19; P33261; 96,000 compounds, 21% hits; CYP2C19 Supersomes, luciferin-H EGE luminescence, 30 min; inhibition, % at 5 µM;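 active = CYP2C19 inhibition above a set limit at 5 µM in the primary screen, cut at about 50% in these data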;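 also: plate controls were negative control wells for no effect and 2.5 mM tranylcypromine positive control for full effect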
sEH act: increases human soluble epoxide hydrolase activity. 91,000 compounds, 0.04% hits. activation, % at 2 µM. P34913. purified human sEH enzymatic activity, activator screen. AID 717; in the data active = activation above about 37%
CYP2C19 activ: cytochrome P450 2C19 (human) activation. recombinant CYP2C19, luciferin-H EGE luminescence; stronger effect = higher value; 0 = fully inhibited enzyme, 1 = untreated enzyme. activation factor at 5 µM. 96,000 tested, under 10 active;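 active = activation factor of at least 2 at 5 µM in the primary screen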;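 also: 0 = wells with 2.5 mM tranylcypromine and 1 = vehicle-only wells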
CYP2C9 act: activators of human CYP2C9; activation factor at 5 µM; recombinant CYP2C9, luciferin-H conversion, luminescence; stronger effect = higher value; factor 1 = untreated enzyme, 0 = blocked; 96,000 compounds, 1.4% hits; P11712;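 active = activation factor of 2 or more for CYP2C9 at a 5 µM dose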;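 also: 0 = sulfaphenazole-blocked wells and 1 = vehicle-only wells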
Target sequence (P11712 whole entry, looked up): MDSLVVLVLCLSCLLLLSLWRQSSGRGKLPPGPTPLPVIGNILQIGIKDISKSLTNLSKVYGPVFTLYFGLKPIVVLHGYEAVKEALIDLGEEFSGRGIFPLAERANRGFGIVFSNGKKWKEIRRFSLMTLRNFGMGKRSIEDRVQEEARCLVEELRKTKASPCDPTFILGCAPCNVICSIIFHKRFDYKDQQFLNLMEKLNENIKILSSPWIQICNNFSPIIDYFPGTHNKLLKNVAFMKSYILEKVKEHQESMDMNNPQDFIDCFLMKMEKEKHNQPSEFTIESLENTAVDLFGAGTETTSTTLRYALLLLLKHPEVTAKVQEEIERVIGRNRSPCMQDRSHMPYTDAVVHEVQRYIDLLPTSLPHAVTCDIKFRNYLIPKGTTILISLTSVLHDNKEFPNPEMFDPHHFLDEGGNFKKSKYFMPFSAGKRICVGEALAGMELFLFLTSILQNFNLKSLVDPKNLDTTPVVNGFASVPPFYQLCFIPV
sEH inhibitor: blocks human soluble epoxide hydrolase activity; AID 707; recombinant human sEH enzymatic activity assay; inhibition, % at 2 µM; P34913; 91,000 compounds, 0.34% hits; in the data active = inhibition above about 80%
CYP2C9 inh: blocks human cytochrome P450 2C9 | P11712 | CYP2C9 Supersomes, luciferin-H conversion, luminescence | inhibition, % at 5 µM | 96,000 compounds, 20% hits | AID 777;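 active = blocking of liver enzyme CYP2C9 beyond about 50% at 5 µM, limit read from the data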
Starred values were filed as active, the others as inactive.

What do the screens show for `Cc1cc(Nc2ccc(Cl)cc2)n(-c2ccccc2)n1`?
CYP2C19 inh: 58.6*; sEH act: 4.6; CYP2C19 activ: 0.4; CYP2C9 act: 0.3; sEH inhibitor: -3.2; CYP2C9 inh: 69.7*

What do the screens show for `CC(C)CCn1cnc2c(c1=O)c1nc3ccccc3nc1n2Cc1ccc2c(c1)OCO2`?
CYP2C19 inh: 6.7; sEH act: -3.3; CYP2C19 activ: 0.9; CYP2C9 act: 1; sEH inhibitor: 2.0; CYP2C9 inh: 4.3

How did CSc1nc2sc(-c3ccccc3)cc2c(=O)n1N do in these assays?
CYP2C19 inh: 69.0*; sEH act: -4.6; CYP2C19 activ: 0.3; CYP2C9 act: 0.2; sEH inhibitor: 5.3; CYP2C9 inh: 77.6*

What do the screens show for `COc1ccccc1NC(=O)C1=C(C)NC2=C(C(=O)CCC2)C1c1ccc2c(c1)OCO2` (stereo not given)?
CYP2C19 inh: 63.2*; sEH act: 2.9; CYP2C19 activ: 0.4; CYP2C9 act: 0.5; sEH inhibitor: -3.5; CYP2C9 inh: 46.7

What do the screens show for `CN(C(=O)COC(=O)c1ccc(Cl)cc1N)C1CCS(=O)(=O)C1` (stereo not given)?
CYP2C19 inh: -33.0; sEH act: 2.0; CYP2C19 activ: 1.3; CYP2C9 act: 1.1; sEH inhibitor: -4.1; CYP2C9 inh: -5.3

Results for COc1cccc(N(CC(=O)NCCSc2ccc(Cl)cc2)S(C)(=O)=O)c1 ?
CYP2C19 inh: 13.5; sEH act: -12.4; CYP2C19 activ: 0.9; CYP2C9 act: 0.8; sEH inhibitor: 11.6; CYP2C9 inh: 16.3

How did Cc1sc2ncnc(Nc3ccccc3)c2c1C do in these assays?
CYP2C19 inh: 50.5*; sEH act: -7.7; CYP2C19 activ: 0.5; CYP2C9 act: 1; sEH inhibitor: 9.7; CYP2C9 inh: -1.0

What do the screens show for `CN(C)c1ccnc(Oc2ccc(Cl)cc2)c1C#N`?
CYP2C19 inh: 22.4; CYP2C19 activ: 0.8; CYP2C9 act: 0.6; CYP2C9 inh: 37.4

How did C=CCn1c(CSc2nc3ccccc3s2)n[nH]c1=S do in these assays?
CYP2C19 inh: 50.3*; sEH act: -7.3; CYP2C19 activ: 0.5; CYP2C9 act: 1; sEH inhibitor: 6.8; CYP2C9 inh: 0.5

Results for Cc1ccc(C)c(NC(=O)c2ccc[n+](Cc3ccc([N+](=O)[O-])cc3)c2)c1 ?
CYP2C19 inh: -14.2; sEH act: 3.9; CYP2C19 activ: 1.1; CYP2C9 act: 1.1; sEH inhibitor: -1.8; CYP2C9 inh: -6.3

What do the screens show for `Cc1ccc(CNC(=O)CSc2c3c(nc4cc(Cl)ccc24)CCCC3)o1`?
CYP2C19 inh: 79.5*; sEH act: -6.6; CYP2C19 activ: 0.2; CYP2C9 act: 0.6; sEH inhibitor: 8.6; CYP2C9 inh: 39.4

How did CCc1ccc(S(=O)(=O)NCc2csc(C)n2)s1 do in these assays?
sEH act: -26.1; sEH inhibitor: 28.4

What do the screens show for `O=C(O)CSC1CC(=O)N(c2ccc(Cl)c(Cl)c2)C1=O` (stereo not given)?
CYP2C19 inh: 63.7*; sEH act: -5.2; CYP2C19 activ: 0.4; CYP2C9 act: 0.7; sEH inhibitor: 3.4; CYP2C9 inh: 33.4

Results for CC1(C)CC(=O)C=C(Nc2cccc(O)c2)C1 ?
CYP2C19 inh: 3.3; sEH act: 2.1; CYP2C19 activ: 1; CYP2C9 act: 0.9; sEH inhibitor: -2.6; CYP2C9 inh: 7.9

How did CSc1ccccc1NC(=O)CSc1nnnn1-c1ccccc1SC do in these assays?
CYP2C19 inh: 29.7; sEH act: -5.0; CYP2C19 activ: 0.7; CYP2C9 act: 3.1*; sEH inhibitor: 4.3; CYP2C9 inh: -208.7

What do the screens show for `O=C(c1cn(-c2ccccc2)nc1-c1cccs1)N(CCO)Cc1ccccc1`?
CYP2C19 inh: 75.1*; sEH act: -19.1; CYP2C19 activ: 0.2; CYP2C9 act: 0.3; sEH inhibitor: 21.3; CYP2C9 inh: 68.8*

Results for OC(CN1CCN(c2ccccc2)CC1)c1ccc2c(c1)CCN2 (stereo not given) ?
CYP2C19 inh: 9.9; sEH act: 2.1; CYP2C19 activ: 0.9; CYP2C9 act: 1.1; sEH inhibitor: -2.1; CYP2C9 inh: -15.0

Results for Cn1c(=O)c(=O)n(C)c2cc(S(=O)(=O)N3CCCCCC3)ccc21 ?
CYP2C19 inh: 1.5; CYP2C19 activ: 1; CYP2C9 act: 1; CYP2C9 inh: 4.9

What do the screens show for `Cc1onc(-c2ccccc2Cl)c1C(=O)N1CCCc2ccccc21`?
CYP2C19 inh: 68.4*; sEH act: -4.9; CYP2C19 activ: 0.3; CYP2C9 act: 0.8; sEH inhibitor: 6.3; CYP2C9 inh: 16.5

Results for O=S(=O)(c1ccc2c(c1)OCCO2)N1CCC(c2nc3ccc(Cl)cc3[nH]2)CC1 ?
CYP2C19 inh: 84.3*; CYP2C19 activ: 0.2; CYP2C9 act: 2.1*; CYP2C9 inh: -111.4

How did COc1cc(OC)cc(C(=O)NCCCN2CCOCC2)c1 do in these assays?
sEH act: 6.5; sEH inhibitor: -5.9

How did CC1CCN(c2cc(N)c(Cl)cc2[N+](=O)[O-])CC1 do in these assays?
CYP2C19 inh: 25.6; sEH act: 26.8; CYP2C19 activ: 0.7; CYP2C9 act: 0.7; sEH inhibitor: -29.4; CYP2C9 inh: 33.6

What do the screens show for `Cc1cc(C)nc(SCC(=O)Nc2ccc(Br)cn2)n1`?
CYP2C19 inh: 81.2*; sEH act: 15.9; CYP2C19 activ: 0.2; CYP2C9 act: 0.8; sEH inhibitor: -16.6; CYP2C9 inh: 16.0

How did CCOC(=O)c1ccc(N2C(=O)CC(N3CCC(Nc4ccc(F)cc4)CC3)C2=O)cc1 (stereo not given) do in these assays?
CYP2C19 inh: 22.2; sEH act: 0.2; CYP2C19 activ: 0.8; CYP2C9 act: 0.8; sEH inhibitor: -2.1; CYP2C9 inh: 19.2

What do the screens show for `Cc1ccc(/C=N\NC(=O)c2cc(OCC(F)(F)F)ccc2OCC(F)(F)F)cc1`?
CYP2C19 inh: 4.1; CYP2C19 activ: 1; CYP2C9 act: 0.8; CYP2C9 inh: 20.6

What do the screens show for `CC(C)CC(C(=O)Nc1ccc2c(c1)OCCO2)N1C(=O)c2ccccc2C1=O` (stereo not given)?
CYP2C19 inh: -12.3; sEH act: -8.3; CYP2C19 activ: 1.1; CYP2C9 act: 1; sEH inhibitor: 6.6; CYP2C9 inh: 4.0

Results for CC1(C)Cc2c(sc3c2c(=N)n(Cc2ccco2)c(=O)n3CC(=O)Nc2cccc(Cl)c2)CO1 ?
CYP2C19 inh: 28.5; CYP2C19 activ: 0.7; CYP2C9 act: 0.6; CYP2C9 inh: 44.6

What do the screens show for `COc1ccc(N2Cc3cccc(C(=O)O)c3C2=O)cc1`?
CYP2C19 inh: 5.0; sEH act: 5.6; CYP2C19 activ: 0.9; CYP2C9 act: 1; sEH inhibitor: -3.8; CYP2C9 inh: 1.4

Results for Cc1ccc(OCc2ccc(C(=O)Nc3c(C)nn(Cc4c(F)c(F)c(F)c(F)c4F)c3C)o2)c([N+](=O)[O-])c1 ?
CYP2C19 inh: 57.1*; sEH act: -6.0; CYP2C19 activ: 0.4; CYP2C9 act: 0.4; sEH inhibitor: 6.6; CYP2C9 inh: 56.8*
